Reference: the OligoGym collection

Tests used:
Experiment in all cases: pooled miR-30 sensor sort-seq; sequence = guide strand
Details in all cases: shRNA
ASCC1 = target: ASCC1
ASB15 = target: ASB15
ASCL1 = target: ASCL1
ARPC4 = target: ARPC4
ASNSD1 = target: ASNSD1
ASPRV1 = target: ASPRV1
ASF1A = target: ASF1A
ATHL1 = target: ATHL1
ATOX1 = target: ATOX1
ATG16L1 = target: ATG16L1
ATP10B = target: ATP10B

TTGGACTGGATTCTTCCTGTAA gave a sensor-assay potency score (higher = more potent) (ASCC1) of -0.381.
With TTACACAAGATGTCCATCCTGG the sensor-assay potency score (higher = more potent) (ASB15) was 0.839.
With ATGCTCGTCCAGCAGCTGCTGC the sensor-assay potency score (higher = more potent) (ASCL1) was -1.67.
TTAGCTGAATATCATAACTTGT was tested, and the sensor-assay potency score (higher = more potent) (ASB15) was -0.69.
In the case of TTTCACACTATTCCACTCTTTC, the sensor-assay potency score (higher = more potent) (ASCC1) is reported as -0.561.
For TCAACTAATTCTTGTAGCCTGT, the sensor-assay potency score (higher = more potent) (ASCC1) was -0.154.
In the case of TCTCTTTCCAACTATATGCTTA, the sensor-assay potency score (higher = more potent) (ASCC1) is reported as -0.403.
TAAACCATTTGTACAAAACTTC gave a sensor-assay potency score (higher = more potent) (ASCL1) of -0.297.
For TTGTGTTTGTACATCTGCTCTG, the sensor-assay potency score (higher = more potent) (ARPC4) was 0.407.
TAAGTTTGTAATAAAACAGTAA gave a sensor-assay potency score (higher = more potent) (ASCL1) of -0.00305.
Sequence AATTACACCATTTCGATGCTGG has a sensor-assay potency score (higher = more potent) (ASCC1) of 0.516.
TTTATATTTTACATACTCCTGG gave a sensor-assay potency score (higher = more potent) (ASB15) of -0.0391.
Work on TAGACCGGAATCCTTGTGGGGT yielded a sensor-assay potency score (higher = more potent) (ASCC1) of -0.676.
TCTTGGACTGGATTCTTCCTGT showed a sensor-assay potency score (higher = more potent) (ASCC1) of 0.362.
In the case of TTTCACAGCAATGCTGACCCGG, the sensor-assay potency score (higher = more potent) (ARPC4) is reported as -0.244.
TACATTAACAACATTTCTATAA was tested, and the sensor-assay potency score (higher = more potent) (ASCL1) was -1.04.
For TATCTTTGAATAGCTGGTGGTA, the sensor-assay potency score (higher = more potent) (ASB15) was -0.545.
With TGTATCTTTGAATAGCTGGTGG the sensor-assay potency score (higher = more potent) (ASB15) was -0.176.
TTGACTGACAGCTTCATCTCAC showed a sensor-assay potency score (higher = more potent) (ARPC4) of 0.494.
AAATCTTCTCGATCTCATCAGC gave a sensor-assay potency score (higher = more potent) (ARPC4) of -0.856.
Work on TCCATTTCTATTTTCTTCCTAG yielded a sensor-assay potency score (higher = more potent) (ASCC1) of -0.685.
Sequence TTCATCTCACTGATCTCCTTGT has a sensor-assay potency score (higher = more potent) (ARPC4) of 0.358.
TTTTCCTTCTCATTCCTGCTGA showed a sensor-assay potency score (higher = more potent) (ARPC4) of 0.452.
In the case of TTTTTCATCAGCTTCATCCATT, the sensor-assay potency score (higher = more potent) (ASB15) is reported as -0.484.
TAACTCTGTCATCACGACCAAG showed a sensor-assay potency score (higher = more potent) (ASNSD1) of -0.98.
For TTTGTCATCAACAGCAGCTTGA, the sensor-assay potency score (higher = more potent) (ASPRV1) was -0.258.
For TCCACCTTACTCATCTTCTTGT, the sensor-assay potency score (higher = more potent) (ASCL1) was -0.496.
TCATTGATGACTTCAAAGCTGT showed a sensor-assay potency score (higher = more potent) (ASPRV1) of -0.318.
In the case of TAATACATTAACAACATTTCTA, the sensor-assay potency score (higher = more potent) (ASCL1) is reported as 0.433.
ATGGAGTTCAAGTCGTTGGAGT was tested, and the sensor-assay potency score (higher = more potent) (ASCL1) was -1.08.
TTCTTCAATAATATTCTCCCTA showed a sensor-assay potency score (higher = more potent) (ASNSD1) of 0.32.
In the case of TTGGTGCTGAAGTACAACTGGT, the sensor-assay potency score (higher = more potent) (ASCL1) is reported as -0.518.
Sequence TTACTCATCTTCTTGTTGGCCG has a sensor-assay potency score (higher = more potent) (ASCL1) of 0.746.
Work on TTGCGCTCGCGCTCGTTGCGGC yielded a sensor-assay potency score (higher = more potent) (ASCL1) of -0.896.
In the case of TTCACTGTAAACCAATGTCTAC, the sensor-assay potency score (higher = more potent) (ASCL1) is reported as -1.2.
With TATTAGGACTGTCAGCAGCAGC the sensor-assay potency score (higher = more potent) (ASNSD1) was -1.12.
Sequence ATTCTCTTCAGCTTCAACCTTT has a sensor-assay potency score (higher = more potent) (ASNSD1) of 0.221.
With TGAAATACAAACATATGCCTTC the sensor-assay potency score (higher = more potent) (ASF1A) was 0.343.
For TAATAAATTCTTGTCCTCGATA, the sensor-assay potency score (higher = more potent) (ASF1A) was -1.01.
For AATACATTAACAACATTTCTAT, the sensor-assay potency score (higher = more potent) (ASCL1) was -0.252.
For TTTGAAGCTTAGAAAAGTCTGG, the sensor-assay potency score (higher = more potent) (ASF1A) was 0.13.
For TTGAACAGTATTTAATAACATC, the sensor-assay potency score (higher = more potent) (ASCL1) was -1.14.
TAAATCTTGACTGAAATGCTCA gave a sensor-assay potency score (higher = more potent) (ASNSD1) of -0.203.
TTGGAGTGCAAAGATACTGTTC gave a sensor-assay potency score (higher = more potent) (ASCL1) of 0.084.
Work on TAACATGACATTTAGTGAGTTT yielded a sensor-assay potency score (higher = more potent) (ASF1A) of -0.448.
With TATAAAGTAAGACACATTGGTG the sensor-assay potency score (higher = more potent) (ASCL1) was -0.186.
In the case of TAAGATTATATAGTAAGTCCTC, the sensor-assay potency score (higher = more potent) (ASNSD1) is reported as -0.501.
TTAGATGCCAAAATATTCCTTT showed a sensor-assay potency score (higher = more potent) (ASF1A) of 0.414.
TTACATAATAGCCAACTCTAAT showed a sensor-assay potency score (higher = more potent) (ASF1A) of -1.16.
With TAATTTTCCATTCCAAGTCTTC the sensor-assay potency score (higher = more potent) (ASF1A) was -0.557.
In the case of TTGGATTACTGCTCTCTGCATC, the sensor-assay potency score (higher = more potent) (ASF1A) is reported as -0.437.
With TTCCATAGAAACACATTGCCTC the sensor-assay potency score (higher = more potent) (ASNSD1) was 0.13.
With TCTAACATGACATTTAGTGAGT the sensor-assay potency score (higher = more potent) (ASF1A) was 0.228.
With TTCTAGAAGAAATTCGACCCAG the sensor-assay potency score (higher = more potent) (ASNSD1) was -0.284.
With AAGTCGTTGGAGTAGTTGGGGG the sensor-assay potency score (higher = more potent) (ASCL1) was -0.573.
In the case of TAAACCAATGTCTACAGCTTAT, the sensor-assay potency score (higher = more potent) (ASCL1) is reported as -1.49.
TCGAAGGTGATCTCGAACTGGA gave a sensor-assay potency score (higher = more potent) (ASF1A) of -0.487.
TTGGGCGCTGACTTGTGACCGC was tested, and the sensor-assay potency score (higher = more potent) (ASCL1) was -0.646.
With TTTTTCACCAATTCCTCGGGGT the sensor-assay potency score (higher = more potent) (ASNSD1) was 0.495.
Sequence TAAAACAGAGTCTAAAACTTGA has a sensor-assay potency score (higher = more potent) (ASF1A) of -0.0289.
Work on TTTGAGTTTGGACAGTAGCTGC yielded a sensor-assay potency score (higher = more potent) (ASCL1) of -0.582.
For TTGCTTGGGCGCTGACTTGTGA, the sensor-assay potency score (higher = more potent) (ASCL1) was -0.493.
With TTTCTTGACTGCTACACTCAGG the sensor-assay potency score (higher = more potent) (ASNSD1) was -0.64.
In the case of TTGAAGCTTAGAAAAGTCTGGT, the sensor-assay potency score (higher = more potent) (ASF1A) is reported as -0.243.
Work on TACCTTGATCTTGTCAGCCACC yielded a sensor-assay potency score (higher = more potent) (ATHL1) of -0.985.
For TCCAAGCTTATTGAGGACCCGA, the sensor-assay potency score (higher = more potent) (ATOX1) was -0.663.
For AAGCAGAGTGTCCATGCTGTGC, the sensor-assay potency score (higher = more potent) (ATOX1) was -1.19.
In the case of TCCACAGTGAGTGACTCGGTGG, the sensor-assay potency score (higher = more potent) (ATHL1) is reported as -1.15.
Work on TACTTAACTCCTCCAAGCTTAT yielded a sensor-assay potency score (higher = more potent) (ATOX1) of -1.31.
Work on TATTGAGGACCCGAGAGACAGC yielded a sensor-assay potency score (higher = more potent) (ATOX1) of -1.44.
TTGCAAAATCATTTGAAGCTGC showed a sensor-assay potency score (higher = more potent) (ATG16L1) of 0.00437.
TGGAACATCAGGATACTCGGGA was tested, and the sensor-assay potency score (higher = more potent) (ATHL1) was -0.126.
In the case of TAACTCCTCCAAGCTTATTGAG, the sensor-assay potency score (higher = more potent) (ATOX1) is reported as -1.42.
Work on ATACTTAACTCCTCCAAGCTTA yielded a sensor-assay potency score (higher = more potent) (ATOX1) of -0.272.
TAAATCTCCAGATTTTTCCTGC gave a sensor-assay potency score (higher = more potent) (ATHL1) of 0.146.
Sequence TTTTTGGCAAAGCTGCACCTGA has a sensor-assay potency score (higher = more potent) (ATHL1) of -0.809.
TTTGAGATTAGAGACTTCCCAC showed a sensor-assay potency score (higher = more potent) (ATP10B) of 0.383.
In the case of TATCATTGCAACTGGATCCTGC, the sensor-assay potency score (higher = more potent) (ATG16L1) is reported as 0.235.
For TTGGTGTACACAGAGTTGTTGA, the sensor-assay potency score (higher = more potent) (ATHL1) was -0.594.
Sequence TTCAGGGTTGCAAGCAGAGTGT has a sensor-assay potency score (higher = more potent) (ATOX1) of -1.04.
For TTTTGCTTCATTCATCTGCATC, the sensor-assay potency score (higher = more potent) (ATG16L1) was -1.44.
In the case of TGTCATACTTAACTCCTCCAAG, the sensor-assay potency score (higher = more potent) (ATOX1) is reported as -0.838.
In the case of TTTTCTTCAGGGTTGCAAGCAG, the sensor-assay potency score (higher = more potent) (ATOX1) is reported as 0.404.
Sequence TTTCTTCAGGGTTGCAAGCAGA has a sensor-assay potency score (higher = more potent) (ATOX1) of -1.16.
For TTCAATGCAGACCTTCTTGTTG, the sensor-assay potency score (higher = more potent) (ATOX1) was -0.466.
TTGATCTTGTCAGCCACCGCCA showed a sensor-assay potency score (higher = more potent) (ATHL1) of -0.876.
For TTTCCTGTTTTCTTCAGGGTTG, the sensor-assay potency score (higher = more potent) (ATOX1) was -0.588.
Sequence TTGTTGGGCAGGTCAATGTCAT has a sensor-assay potency score (higher = more potent) (ATOX1) of -0.613.
TTCTTCAGGGTTGCAAGCAGAG gave a sensor-assay potency score (higher = more potent) (ATOX1) of -0.987.
With TCAGATTCAATGCAGACCTTCT the sensor-assay potency score (higher = more potent) (ATOX1) was -0.2.
